Compound activity from PubChem.
Rows were chosen to be rich in hits. Some 2.9% of all compounds tested hit in one or more screens of this group.
MITF TRPM1 inh: inhibitors of MITF-driven TRPM1 promoter in melanoma cells; AID 488899; inhibition, % at 12.5 µM; SK-MEL-5 TRPM1 promoter luciferase, 24 h; actives 0.83% (n = 330,000);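 active = mean inhibition across replicates of 60% or more, whatever share of single replicates reaches that level; inconclusive = some that reach 60%, reason not given; inactive = mean inhibition across replicates below 60%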
Wnt act: Wnt/beta-catenin pathway activation; actives 1.2% (n = 300,000); Wnt/beta-catenin reporter cell assay, activator, plate reader; activation, % at 9.35 µM; in the data active = activation above about 30%, passing the limit was not always enough; inconclusive = no clear call, values can overlap the other calls;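 also: 0% = neutral control wells and 100% = positive control wells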
NSD2 HMT inh: blocks human histone methyltransferase NSD2 | O96028 | NSD2 peptide methylation, AlphaScreen, 120 min | inhibition, % at 12.5 µM | actives 0.54% (n = 310,000) | AID 743445; in the data active = inhibition above about 50%
Glyco luc inh: N-linked glycosylation inhibition; actives 0.23% (n = 360,000); reporter increase, % at 12.5 µM; D54 ERlucT glycosylation luciferase reporter, 24 h; percent of 100 nM tunicamycin response; AID 588692;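 active = mean luciferase reporter signal, scaled so untreated is 0 and the glycosylation-blocking control 100, at or above a set limit in every replicate; inconclusive = mean reaches the limit but not every replicate does; inactive = mean below the limit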;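 also: luciferase carries N-glycosylation sites so blocking glycosylation raises the light; 0% = median of neutral control wells and 100% = median of 100 nM tunicamycin wells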
MITF TRPM1 HTS: activators of MITF-driven TRPM1 promoter activity in SK-MEL-5 cells. SK-MEL-5 TRPM1-promoter luciferase, 24 h; % of positive control, neutral wells = 0. activation, % at 12.5 µM. actives 0.75% (n = 300,000). AID 588334;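 active = mean activation of at least 80% with every replicate also reaching 80%; inconclusive = mean reaches 80% but some replicate falls short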;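 also: 0% = neutral control wells and 100% = parthenolide positive control wells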
PfHsp90 yeast 2: reduces growth (ATP signal) of yeast expressing P. falciparum Hsp90; S. cerevisiae expressing PfHsp90, BacTiter-Glo ATP, 48 h; yeast lacking PDR1 and PDR3 efflux regulators; inhibition, % at 9.4 µM; actives 0.32% (n = 310,000); AID 504621;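 active = every replicate shows inhibition above about 80%, whatever the replicate mean, limit read from the data; inconclusive = mean inhibition reaches the set limit but some replicate falls short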;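 also: 0% = DMSO neutral controls and 100% = 20 µM radicicol positive controls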
An asterisk follows results filed as active; ? = inconclusive; nt = no result given.

SMILES	MITF TRPM1 inh	Wnt act	NSD2 HMT inh	Glyco luc inh	MITF TRPM1 HTS	PfHsp90 yeast 2
O=C(/C=C/c1ccccc1)/C=C/c1ccccc1	78.7*	-7.7	6.2	3.3	-77.7	16.3
Cc1cc(C(=O)COC(=O)c2cc(Cl)ccc2N)c(C)n1Cc1ccco1	-106.7	10.2	-1.6	-8.1	106.5*	-19.9
Cn1nnnc1Sc1ncnc2scc(-c3ccc(Br)cc3)c12	94.1*	-20.9	nt	-11.2	-93.3	nt
Cc1ccc(C)n1-c1cccc(NC(=O)c2ccccc2)c1	12.5	nt	-2.0	20.0	-11.0	13.5
Cc1ccc(S(=O)(=O)NNc2c3ccccc3nc3ccc(Cl)cc23)cc1	nt	-0.6	-0.1	0.7	nt	nt
COc1cccc(C2(O)CC(C(F)(F)F)=NN2C(=O)c2ccccn2)c1 (stereo not given)	-37.1	45.4*	-25.8	0.0	36.4	-39.5
CC(=O)Nc1cccc(-c2ccnc3c2CC(C(=O)Nc2cccc(Oc4ccccc4)c2)O3)c1 (stereo not given)	nt	-1.6	-1.0	-2.1	nt	nt
CC(C)(C)n1nnnc1C(c1ccccc1)N1CCN(C(=O)c2ccco2)CC1 (stereo not given)	nt	-2.1	nt	nt	nt	nt
N#Cc1c(NC(=O)c2ccco2)sc2c1CCC2	-86.9	1.9	7.1	-0.8	90.9*	-9.2
CCCCNC(=O)c1cc(-c2ccc(F)cc2)on1	-11.9	-2.3	-1.2	37.0*	14.7	-10.3
COc1ccc(C)cc1N=Nc1ccc(O)c2ncccc12	72.1*	-5.7	9.1	-10.6	-68.5	108.9*
CC(=O)c1cccc(NC(=O)Nc2ccc3c(c2)CCC3)c1	-92.5	19.0	0.2	0.1	96.5*	2.7
COc1ccccc1N1CCN(C2CCCN(C(=O)c3cccc(-c4ccco4)c3)C2)CC1 (stereo not given)	14.7	0.9	10.6	-2.7	-13.2	-8.1
Nc1c(N(CCC2=CCCCC2)C(=O)COc2ccc(F)cc2)c(=O)[nH]c(=O)n1Cc1ccccc1	92.1*	nt	0.5	55.5*	-91.6	-1.7
Cc1cc2cc(CCNC(=O)c3ccc(C)c([N+](=O)[O-])c3)c(=O)[nH]c2cc1C	1.1	nt	-1.0	-3.8	-4.5	3.2
Cc1ccsc1C(=O)OCc1nnc(-c2ccccc2)o1	-93.7	13.2	-3.9	-1.2	95.9*	7.2
COCCN(C(=O)COC(=O)CSc1ccc(Cl)cc1)c1c(N)n(Cc2ccccc2)c(=O)[nH]c1=O	-2.1	-1.5	-4.2	-0.4	2.5	nt
CN(C)S(=O)(=O)c1ccc(N2CCCC2)c(C(=O)Nc2ccccc2Br)c1	1.6	-2.4	-0.4	0.0	-2.9	nt
O=C(Nc1ccc(-c2cnco2)cc1)c1ccccc1	-84.8	21.5	-3.5	0.1	85.9*	-29.7
O=C(N[C@H](C(=O)N1CCC[C@H]1C(=O)NCCc1ccccc1Cl)c1ccccc1)c1ccc(Cl)c(Cl)c1	nt	-8.4	nt	nt	nt	nt
COc1ccc(-c2cn(Cc3ccc(C(N)=O)cc3)c(-c3ccncc3)n2)cc1	-102.7	47.0*	nt	1.2	106.1*	1.9
Cc1nc2ncccn2c1-c1csc(Nc2cccc(C(=O)O)c2)n1	2.9	0.6	1.3	0.7	-0.1	-19.9
CCC(=O)Nc1ccc(C(=O)Nc2cccnc2)cc1	-20.3	5.1	-2.8	0.3	20.4	nt
CCCC1CCC2(CC1)CCC2OC(=S)NCCc1ccc(Cl)cc1 (stereo not given)	nt	nt	4.9	nt	nt	nt
O=C1CCN(Cc2ccccc2)CCN1CCOc1ccccc1	-80.1	12.7	nt	-7.4	85.0*	-0.5
SMILES	MITF TRPM1 inh	Wnt act	NSD2 HMT inh	Glyco luc inh	MITF TRPM1 HTS	PfHsp90 yeast 2
Cc1cc(NC(=O)CCC(=O)N(Cc2ccc(F)cc2)C(C(=O)NC2CCCC2)c2ccco2)no1 (stereo not given)	9.6	-1.3	5.6	-0.4	-11.0	0.0
O=S(=O)([N-]c1nc2ccccc2nc1-n1cc[n+](Cc2ccccc2)c1)c1ccc(Cl)cc1	5.4	-1.3	-2.9	46.5*	nt	-28.6
CC1(C(=O)NS(=O)(=O)Cc2cccc(Cl)c2)CCN1C(=O)CCc1cccs1 (stereo not given)	nt	-1.0	-1.1	0.1	nt	nt
Cc1ccc(/C=C/C(=O)Nc2ccc([N+](=O)[O-])cc2)o1	-50.3	9.8	nt	2.5	55.7	-20.6
O=C(Nc1ccccc1N1CCOCC1)c1ccc([N+](=O)[O-])o1	59.7	1.0	-2.1	12.5	-59.9	109.0*
O=C(Nc1ccc2c(c1)OCCO2)c1ccc(Br)o1	-46.1	54.5*	-2.7	-8.9	48.4	-8.0
Cc1ccc(S(=O)(=O)Nc2cc3c4c(c2)CCC(=O)N4CCC3)cc1	-4.5	-2.8	5.6	7.8	5.5	19.5
COc1ccc(SCC(=O)c2cc(C)c(OC(=S)N(C)C)c(C)c2)cc1	-29.6	40.8*	-1.4	-0.7	28.6	10.7
CCN(CC)CCC(=O)Nc1cccc2c1C(=O)c1ccccc1C2=O	70.9*	2.6	35.0	109.8*	nt	-11.7
CC(OC(=O)Nc1ccccc1)C(=O)OC1CCCCC1 (stereo not given)	-37.9	-4.6	5.7	0.2	28.9	-17.5
Cn1c(SCc2ccccc2)nnc1-c1c[nH]c2ccccc12	nt	22.8	nt	1.5	nt	-11.4
Cc1nn(C)cc1/C=C/C(=O)c1cccs1	-66.0	89.7*	0.5	2.9	nt	nt
Cc1ccc(COc2ccc(/C=N/O)cc2)cc1	-44.5	31.0*	-0.9	-9.2	42.4	-31.0
COc1cc(/C=N/NC(=O)c2ccc(CN(C)S(=O)(=O)c3ccc(C)cc3)cc2)ccc1O	1.4	0.0	1.2	0.8	-2.3	-33.3
CN(C)S(=O)(=O)Oc1cccc(C(=O)Nc2ccc(Cl)c(Cl)c2)c1	-31.7	nt	nt	-13.2	32.7	3.8
CCc1sc(C(=O)Nc2ccc(NC(C)=O)cc2)cc1C	-9.2	2.5	0.9	-2.3	10.1	5.4
CC(=O)N/C(=C\c1ccc(C)cc1)C(=O)O	-4.2	-1.2	2.3	0.8	4.6	-0.2
CC1CC(=O)c2c(cc3c(-c4c(O)cc(O)c5c(O)c6c(cc45)OC(C)CC6=O)c(O)cc(O)c3c2O)O1 (stereo not given)	78.8*	nt	nt	-1.1	-78.3	13.0
N/C(=N\OC(=O)C12CC3CC(CC(C3)C1)C2)c1ccccn1	-98.5	nt	-4.1	0.1	97.8*	-9.3
Cc1ccc(NC(=O)c2cccc(NC(=O)/C=C/c3ccco3)c2)cc1C	-29.5	11.4	-2.5	-3.9	32.7	-3.1
O=C(CCCc1ccccc1)NC12CC3CC(CC(C3)C1)C2	-96.5	0.3	-3.4	-9.0	102.3*	-4.1
Cn1nc(-c2ccc(Cl)cc2)c2cc(C(=O)NCCN3CCOCC3)sc21	17.9	-1.7	nt	0.9	-18.4	-13.7
Cc1[nH]nc2c1C(c1ccccc1)N(c1ccccc1)C2=O (stereo not given)	nt	0.0	nt	nt	nt	nt
COc1ccc(-c2noc(-c3ccccc3F)n2)cc1	-33.1	13.9	nt	-13.4	33.4	5.7
CCOc1ccc(CCN2C(=S)N([C@@H](CC(C)C)CN3CCCC3CN3C(=S)NC[C@@H]3Cc3ccc(O)cc3)C[C@@H]2CC(C)C)cc1 (stereo not given in full)	17.8	-12.8	nt	-9.5	-19.2	-18.6
